For 4 compounds, composite z-score and z-score results are on record in PubChem BioAssay.

Active and inactive are the calls of the source. Unless noted, how the calls were made is not given here.

For experiment [1], the system named is Wnt5a (protein binding on small-molecule microarray). As to the kind of experiment: small molecules binding Wnt5a protein – biophysical, small-molecule microarray, 635/667 nm fluorescence, primary screen (AID 1142).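 Further: fluorescence read at 667 nm with signal to noise per printed feature.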 Conditions: 635 nm fluorescence, higher = more signal.
A short description of experiment [2]: ATP-based viability of Huh7 replicon cells – cell-based, CellTiter-Glo luminescence, basal, 48 h, cytotoxicity control for HCV replication inhibitor project, primary screen (AID 1143).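 Further: Huh7 hepatoma cells carrying a hepatitis C replication reporter with no stimulus; test concentration not given here.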 Conditions: higher = more signal, called active from +8 up or from −8 down. For orientation: A replicon is a self-replicating genome or part of one, used to study replication in cells.

Experiment [3] can be described thus: Pseudomonas biofilm growth suppression – PAO1 strain, BacTiter-Glo luminescence, LB-PBS, primary screen (AID 1144). Conditions: P. aeruginosa PAO1 biofilm, 12 h, higher = more signal.
Experiment [4] is described as follows: basal CRE-LacZ reporter activity in PC12 – cell-based, unstimulated, primary screen (AID 1145). Conditions: no forskolin, luminescence, 4.5 h, higher = more signal, called active from +8 up or from −8 down.
A short description of experiment [5]: forskolin-driven CRE-LacZ activity in PC12 – cell-based, CRE-LacZ reporter, forskolin-stimulated, primary screen (AID 1146).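 Further: PC12 cells with 6xCRE LacZ reporter stimulated by forskolin 10 µM; beta-galactosidase reporter signal reflecting CREB driven transcription.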 Conditions: luminescence, 4.5 h, higher = more signal, called active from +8 up or from −8 down.
In experiment [6] the target is Streptavidin (Streptomyces avidinii) (UniProt P22629). The experiment can be described thus: compounds binding control protein streptavidin – biophysical, small-molecule microarray, 635/667 nm fluorescence, artefact control for SMM compound annotation, primary screen (AID 1147).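 Further: signal reflects streptavidin binding to arrayed compounds as a control protein.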 Conditions: higher = more signal.
Experiment [7] is described as follows: probe aInhba binding on compound microarray – biochemical, small-molecule microarray, 635/667 nm fluorescence, primary screen (AID 1148).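 Further: score merges 667nm spot fluorescence with signal-to-noise for antibody binding to printed compounds.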 Conditions: higher = more signal.
In experiment [8] the target is Torsin-1A (Homo sapiens) (UniProt O14656). As to the kind of experiment: TOR1A wild-type binding on microarray – cell lysate, small-molecule microarray, lysate, 635/667 nm, primary screen (AID 1149). Conditions: COS7 hTOR1A-WT lysate, 635 nm fluorescence, higher = more signal.
Experiment [9] has the same target. As to the kind of experiment: torsin A mutant lysate binding on microarrays – cell lysate, small-molecule microarray, COS7 lysate, 635/667 nm fluorescence, primary screen (AID 1150).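 Further: score pools 667 nm emission and signal to noise measuring lysate protein binding.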 Conditions: COS7 hTOR1A mutant lysate, 635 nm fluorescence, higher = more signal.
For experiment [10], the system named is Sonic hedgehog protein (Shh). As to the kind of experiment: Sonic hedgehog microarray binding compounds – biochemical, small-molecule microarray, 635/667 nm fluorescence, primary screen (AID 1151).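 Further: Shh protein binding to compounds spotted on small-molecule microarray slides; score combines spot fluorescence intensity with signal-to-noise across triplicate slides.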 Conditions: 635 nm fluorescence, higher = more signal.
A short description of experiment [11]: optical density shifts of acrAB sulA E. coli – strain DRC41, OD650, 48 h, E. coli filamentation inducer project, primary screen (AID 1152).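 Further: E. coli MC1000 strain DRC41 lacking acrAB efflux pump and sulA.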 Conditions: higher = more signal, called active from +8 up or from −8 down.
Experiment [12] can be described thus: probe aLefty1 binding on compound microarray – biochemical, small-molecule microarray, 635/667 nm fluorescence, primary screen (AID 1153).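 Further: score merges spot fluorescence with signal-to-noise ratio from the scanned slide images.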 Conditions: higher = more signal.
Experiment [13] is described as follows: plasmodial surface anion channel blockers, osmotic lysis – cell-based, P. falciparum Indochina, OD700, 1 h, primary screen (AID 1154). Conditions: P. falciparum Indochina infected RBC osmotic lysis, higher = more signal, called active from +8 up or from −8 down.
Experiment [14] is described as follows: plasmodial surface anion channel blockers, osmotic lysis – cell-based, P. falciparum Indochina, OD700, 2 h, primary screen (AID 1155).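 Further: lysis reports solute entry through the parasite surface anion channel PSAC.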 Conditions: P. falciparum Indochina infected erythrocytes, higher = more signal, called active from +8 up or from −8 down.
The nature of experiment [15]: changes in parasitized red cell lysis, either direction – P. falciparum Indochina, OD700, 3 h, PSAC antagonist project, primary screen (AID 1156). Conditions: P. falciparum-infected erythrocytes, osmotic lysis, higher = more signal, called active from +8 up or from −8 down.
Experiment [16] can be described thus: plasmodial surface anion channel blockers, osmotic lysis – cell-based, P. falciparum Indochina, OD700, 18 h, primary screen (AID 1157). Conditions: P. falciparum Indochina infected erythrocytes, osmotic lysis OD700, 18 h; higher = more signal, called active from +8 up or from −8 down.
The nature of experiment [17]: S6 kinase pathway phospho-S6 level changes – cell-based, A549, cytoblot, luminescence, serum-stimulated, primary screen (AID 1158).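 Further: serum-stimulated A549 lung adenocarcinoma cells; signal is phosphorylated S6 detected by cytoblot immunostaining with HRP secondary.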 Conditions: 5 h, higher = more signal.
Experiment [18] concerns the target NADPH oxidase 2 (Homo sapiens) (UniProt P04839). The experiment can be described thus: compounds shifting NOX2 Amplex Red fluorescence – cell-based, HEK293-NOX2, PMA-stimulated, NOX inhibitor project, primary screen (AID 1159). Further: test concentration not given here. Conditions: 45 min, higher = more signal, called active from +8 up or from −8 down.
Experiment [19] concerns the target NADPH oxidase 4 (Homo sapiens) (UniProt Q9NPH5). As to the kind of experiment: compounds shifting NOX4 Amplex Red fluorescence – cell-based, HEK293-NOX4, tetracycline-induced, NOX inhibitor project, primary screen (AID 1160). Conditions: HEK293-NOX4, Amplex Red H2O2 fluorescence, 45 min; higher = more signal, called active from +8 up or from −8 down.
The target of experiment [20] is NADPH oxidase 5 (Homo sapiens) (UniProt Q96PH1). The experiment can be described thus: compounds shifting NOX5 Amplex Red fluorescence – cell-based, HEK293-NOX5, NOX inhibitor project, primary screen (AID 1161). Conditions: HEK293-NOX5, ionomycin, 45 min, higher = more signal.
NADPH oxidase 5 (Homo sapiens), sequence (Q96PH1 whole entry, looked up): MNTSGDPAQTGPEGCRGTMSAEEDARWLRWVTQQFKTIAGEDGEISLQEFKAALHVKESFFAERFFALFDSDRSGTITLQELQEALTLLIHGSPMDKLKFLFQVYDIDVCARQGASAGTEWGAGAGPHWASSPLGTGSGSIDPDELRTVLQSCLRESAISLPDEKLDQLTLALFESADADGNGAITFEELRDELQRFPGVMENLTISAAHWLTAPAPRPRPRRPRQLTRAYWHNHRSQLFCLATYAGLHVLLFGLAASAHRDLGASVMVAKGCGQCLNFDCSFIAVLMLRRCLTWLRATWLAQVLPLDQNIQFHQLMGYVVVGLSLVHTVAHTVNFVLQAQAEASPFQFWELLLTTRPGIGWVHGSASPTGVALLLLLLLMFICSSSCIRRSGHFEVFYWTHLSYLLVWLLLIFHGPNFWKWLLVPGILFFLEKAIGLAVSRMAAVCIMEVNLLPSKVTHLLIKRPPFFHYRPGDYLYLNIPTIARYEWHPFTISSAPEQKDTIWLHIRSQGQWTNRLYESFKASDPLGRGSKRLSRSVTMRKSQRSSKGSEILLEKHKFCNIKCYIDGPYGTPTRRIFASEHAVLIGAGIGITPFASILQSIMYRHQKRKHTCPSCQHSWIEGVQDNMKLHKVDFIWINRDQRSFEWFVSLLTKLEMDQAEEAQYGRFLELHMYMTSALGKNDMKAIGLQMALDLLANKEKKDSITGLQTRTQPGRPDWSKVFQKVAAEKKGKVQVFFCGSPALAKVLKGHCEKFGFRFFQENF

Streptavidin (Streptomyces avidinii), sequence (P22629 whole entry, looked up): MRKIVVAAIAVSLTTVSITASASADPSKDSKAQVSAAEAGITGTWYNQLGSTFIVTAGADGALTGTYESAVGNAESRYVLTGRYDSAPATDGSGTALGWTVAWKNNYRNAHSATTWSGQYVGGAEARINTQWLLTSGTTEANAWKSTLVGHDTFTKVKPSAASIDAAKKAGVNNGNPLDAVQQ
NADPH oxidase 4 (Homo sapiens), sequence (Q9NPH5 whole entry, looked up): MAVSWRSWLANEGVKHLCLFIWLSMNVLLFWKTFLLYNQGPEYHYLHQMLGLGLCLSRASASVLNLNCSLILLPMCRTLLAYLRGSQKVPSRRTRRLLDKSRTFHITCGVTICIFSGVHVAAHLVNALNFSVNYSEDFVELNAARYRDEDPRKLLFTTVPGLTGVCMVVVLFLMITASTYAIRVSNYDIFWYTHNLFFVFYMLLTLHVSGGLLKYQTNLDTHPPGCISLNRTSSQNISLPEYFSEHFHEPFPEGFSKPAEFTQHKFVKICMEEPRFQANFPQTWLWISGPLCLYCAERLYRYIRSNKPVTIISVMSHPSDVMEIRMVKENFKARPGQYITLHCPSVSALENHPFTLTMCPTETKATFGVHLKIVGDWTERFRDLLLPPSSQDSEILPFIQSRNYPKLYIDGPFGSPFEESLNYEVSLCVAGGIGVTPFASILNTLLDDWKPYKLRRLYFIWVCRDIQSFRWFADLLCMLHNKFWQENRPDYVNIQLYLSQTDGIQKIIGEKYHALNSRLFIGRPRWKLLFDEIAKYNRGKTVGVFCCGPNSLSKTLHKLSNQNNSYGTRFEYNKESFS
Torsin-1A (Homo sapiens), sequence (O14656 whole entry, looked up): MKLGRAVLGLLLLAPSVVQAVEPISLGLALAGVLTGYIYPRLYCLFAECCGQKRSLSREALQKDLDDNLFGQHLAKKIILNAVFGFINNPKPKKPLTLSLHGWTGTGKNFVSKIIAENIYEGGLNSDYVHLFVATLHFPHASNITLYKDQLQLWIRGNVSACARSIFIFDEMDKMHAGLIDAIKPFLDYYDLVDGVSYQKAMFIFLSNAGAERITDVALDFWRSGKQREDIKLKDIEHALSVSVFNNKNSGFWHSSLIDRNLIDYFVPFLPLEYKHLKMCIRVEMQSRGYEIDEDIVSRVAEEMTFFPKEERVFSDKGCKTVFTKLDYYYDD
NADPH oxidase 2 (Homo sapiens), sequence (P04839 whole entry, looked up): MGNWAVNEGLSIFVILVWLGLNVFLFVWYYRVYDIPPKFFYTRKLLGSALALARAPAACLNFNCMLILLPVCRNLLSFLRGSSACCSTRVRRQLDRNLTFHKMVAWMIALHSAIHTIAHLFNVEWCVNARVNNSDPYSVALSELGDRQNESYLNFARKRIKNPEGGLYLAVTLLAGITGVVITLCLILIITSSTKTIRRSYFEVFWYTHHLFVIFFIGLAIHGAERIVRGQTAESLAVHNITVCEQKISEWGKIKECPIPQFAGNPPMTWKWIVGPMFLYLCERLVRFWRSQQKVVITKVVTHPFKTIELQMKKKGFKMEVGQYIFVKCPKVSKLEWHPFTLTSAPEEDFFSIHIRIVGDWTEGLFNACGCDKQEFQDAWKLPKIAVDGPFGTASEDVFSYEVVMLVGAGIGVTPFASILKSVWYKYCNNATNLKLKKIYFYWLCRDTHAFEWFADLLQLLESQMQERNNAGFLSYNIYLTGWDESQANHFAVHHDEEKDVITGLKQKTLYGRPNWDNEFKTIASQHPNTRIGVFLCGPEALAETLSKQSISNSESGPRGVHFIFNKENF

For the compound `CC(CCN1CCCc2nc(C)c(C)cc21)=NO[C@H](C)c1cn([C@H](CO)Cc2ccccc2)nn1`, the composite z-score was 0.22 in [1]; -0.0592 in experiment [6]; 0.0487 in experiment [7]; 1 in [8]; 0.25 in [9]; 1.04 in experiment [10]. Moreover, in experiment [12], the composite z-score worked out at 0.0402. Moreover, the z-score in experiment [2] is -0.535 (inactive); in [3], 0.13 (inactive); in experiment [4] it was 2.77 (inactive); in experiment [5], -0.245 (inactive); in experiment [11], 0.115 (inactive); in [13] it was 5.14 (inactive). In addition, the z-score in experiment [14] was 0.985 (inactive); in [15] it was 2.45 (inactive); in experiment [16] it was 0.638 (inactive); in [17], -0.0039; in experiment [18], -0.443 (inactive); in experiment [19], -0.076 (inactive). Further, in experiment [20], the z-score was determined as 0.863.

As for `COc1ccc(COC(=O)NN=C2C[C@@H](O)[C@@H](O)[C@@H]3[C@@H]4C(=O)N([C@@H](C)c5ccccc5)C(=O)[C@@H]4CC[C@H]23)cc1`, the composite z-score is 0.366 in [1]; 1.02 in experiment [6]; 0.0667 in experiment [7]; -0.982 in experiment [8]; 0.106 in experiment [9]; -0.983 in [10]. This compound came in with a composite z-score in [12] of 0.751. The z-score in experiment [2] was -1.71 (inactive); in experiment [3], -0.183 (inactive); in [4], 1.79 (inactive); in experiment [5] it was -0.183 (inactive); in [11], 0.486 (inactive); in experiment [13], 7.67 (inactive). The z-score in experiment [14] is 0.805 (inactive); in [15] it was -0.0805 (inactive); in [16] it was 0.501 (inactive); in [17] it was -0.34; in experiment [18], 0.947 (inactive); in experiment [19] it was 0.672 (inactive). Moreover, the z-score in experiment [20] is -0.419.

Take `COc1ccc(OC[C@@H]2CC3[C@@H](c4ccc(Br)cc4)[C@H](C)CC[C@H]3C(=O)O2)cc1` (stereo not given in full): the composite z-score in experiment [1] is -0.223; in experiment [6], 0.0139; in experiment [7] it was -0.202; in experiment [8] it was 0.327; in experiment [9] it was 0.832; in [10] it was 0.391. The same compound displayed a composite z-score in experiment [12] of -0.106. In addition, the z-score in experiment [2] was -0.513 (inactive); in [3], -0.12 (inactive); in experiment [4], 1.9 (inactive); in experiment [5], -0.462 (inactive); in [11] it was -0.594 (inactive); in [13], 4.49 (inactive). Moreover, the z-score in [14] is 1.7 (inactive); in [15] it was 0.85 (inactive); in [16], 0.759 (inactive); in experiment [17] it was 0.338; in experiment [18], -0.803 (inactive); in experiment [19] it was -0.178 (inactive). Besides, the z-score in [20] is -0.351.

With `COc1cccc([C@H]2Oc3ccc(OC)cc3C(=NO[C@@H](C)c3cc(-c4c(C)cc(C)cc4C)no3)[C@@H]2O)c1`, the composite z-score was -0.556 in experiment [1]; -0.756 in [6]; -0.23 in experiment [7]; -1.26 in experiment [8]; -0.489 in experiment [9]; -2.3 in [10]. The composite z-score in experiment [12] was -0.0061. In addition, the z-score in [2] was -0.686 (inactive); in [3] it was 0.409 (inactive); in experiment [4], 1.42 (inactive); in [5], 0.596 (inactive); in [11], -1.74 (inactive); in [13] it was 5.05 (inactive). The z-score in experiment [14] was 1.38 (inactive); in experiment [15], -0.0548 (inactive); in experiment [16], 0.907 (inactive); in [17], -0.902; in experiment [18], 0.314 (inactive); in [19] it was 0.21 (inactive). Moreover, the z-score in [20] was -0.577.
